Assay [1] concerns the target Ubiquitin carboxyl-terminal hydrolase 2 (Homo sapiens) (UniProt O75604). The assay is described as follows: qHTS Validation Assay for Inhibitors of Ubiquitin-specific Protease USP2a Using CHOP2 as the Reporter (AID 463106). The essentials:
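USP2 core (10 nM final) was preincubated with compound 30 min at RT in pH 8.0 Tris/CaCl2/beta-ME/CHAPS buffer. Ub-CHOP2 and reporter substrate (25 nM final each) were then added, with fluorescence (Ex 485/Em 531) read after 60 min. Data were normalized to NEM full inhibition and fitted to concentration-response curves.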
In general terms: qHTS replaces the single test concentration by a dilution series.

Assay [2] addresses DNA polymerase III PolC-type (Bacillus subtilis (strain 168)) (UniProt P13267). The assay is described as follows: qHTS Validation Assay for the Inhibitors of DNA Replication in Gram-Positive Bacteria (AID 485295).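 Also: reconstituted holoenzyme with PolC plus beta clamp SSB and primase; PicoGreen fluorescence of double-stranded DNA made on primed circular M13 template; series mostly up to about 57 µM.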 The essentials: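 Primed replication of single-stranded M13Gori by a four-protein B. subtilis holoenzyme is measured at room temperature. Double-stranded product is quantified by PicoGreen fluorescence after an EDTA stop; inhibition is scaled between DMSO and EDTA controls.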

Assay [3] can be described thus: qHTS Validation Assay to Find Inhibitors of Chronic Active B-Cell Receptor Signaling (AID 485345; active = well fitted curve in the direction sought with a large enough effect in the main read-out, with a control signal flat, not every such curve was filed as active). The gist of the method: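 TMD8 ABC-DLBCL cells stably carrying doxycycline-inducible IkappaBalpha–green luciferase fusion plus unfused red luciferase; compounds 46 uM to 3 nM, 4 h at 37C with doxycycline. Corrected green/red luminescence ratio normalized to 10 uM MG-132 and basal cell wells; curves fitted.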

The target in assay [4] is Beta-2 adrenergic receptor (Homo sapiens) (UniProt P07550). The assay is described as follows: qHTS validation assay of beta-arrestin-biased ligands of beta2-adrenergic receptor (AID 485366). The essentials: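 Luminescence from a tTA-responsive luciferase, induced when recombinant beta-arrestin is recruited to recombinant beta2-AR, served as the agonism signal. Cells were exposed to compound for 18 hr at 37 degrees C; titrations spanned up to 46 microM.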

Assay [5] deals with ATP-dependent 6-phosphofructokinase (Trypanosoma brucei brucei) (UniProt O15648). Briefly: qHTS Validation Assay to Find Inhibitors of T. brucei phosphofructokinase (AID 485368). The gist of the method:
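Activity was normalized between 1x (1.25 nM) PFK wells as no inhibition and enzyme-free wells as full inhibition, from luminescence after ADP-Glo detection of ADP made from 0.5 mM F6P and 0.1 mM ATP over 45 min.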

Assay [6] can be described thus: Quantitative high throughput screen for delayed death inhibitors of the malarial parasite plastid, 96 hour incubation (AID 488745). Also: nearly all actives have a fitted effect of over 70% in size. Also: potency is read from the fitted curve at half-maximal effect. The gist of the method: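 Luciferase-expressing P. falciparum in erythrocytes (2% hematocrit, 0.1% parasitemia) incubated with compound for 96 h at 37 C, 5% CO2, in RPMI 1640 with 0.5% Albumax. Growth inhibition read as decreased luminescence.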

Assay [7] is described as follows: Quantitative high throughput screen for delayed death inhibitors of the malarial parasite plastid, 48 hour incubation (AID 488752). Also: nearly all actives have a fitted effect of over 65% in size. The essentials:
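Erythrocytes infected with firefly luciferase-expressing P. falciparum (2% hematocrit, 0.1% parasitemia) cultured with compound for 48 h at 37 C, 5% CO2, in RPMI 1640/0.5% Albumax. Growth inhibition read as loss of luminescence.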

Assay [8] addresses Thioredoxin reductase 1, cytoplasmic (Rattus norvegicus) (UniProt O89049). The assay is described as follows: qHTS Assay for Inhibitors of Mammalian Selenoprotein Thioredoxin Reductase 1 (TrxR1) (AID 488773).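 Also: drop in NADPH fluorescence over an 8 min run after selenite addition; series mostly up to about 57 µM; nearly all actives have a fitted effect of over 40% in size.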 To be noted: Potency: inhibition. The gist of the method:
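Steps: enzyme (90 nM) plus NADPH (400 uM final), 5 min at ~22 deg C; compound added, 15 min; selenite (400 uM final) added; fluorescence followed for 8 min. Concentration-response curves derived from the normalized delta values.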

Assay [9] addresses Flap endonuclease 1 (Homo sapiens) (UniProt P39748). The assay is described as follows: qHTS Validation Assay for the Inhibitors of Human Flap endonuclease 1 (FEN1) (AID 488816). Also: potency is read from the fitted curve at half-maximal effect. The essentials: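 Human FEN1 (10 nM) preincubated 15 min at room temperature with compounds, then flap DNA substrate added at 50 nM final. Fluorescence read at 0 and 15 min; concentration-response fitted with four-parameter Hill equation.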

Assay [10] deals with M-phase phosphoprotein 8 (Homo sapiens) (UniProt Q99549). The assay is described as follows: qHTS Validation Assay for Inhibitors for MPP8 Chromodomain Interactions with Methylated Histone Tails (AID 488949). Also: nearly all actives have a fitted effect of over 55% in size. Also: potency is read from the fitted curve at half-maximal effect. The gist of the method: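 Disruption of the preformed MPP8–trimethyl-H3K9 peptide complex (both 50 nM, 30 min, RT) is measured after 30 min compound exposure, using AlphaScreen proximity beads; aurintricarboxylic acid titration serves as plate control.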

Assay [11] deals with Chromobox protein homolog 1 (Homo sapiens) (UniProt P83916). The assay is described as follows: qHTS Validation Assay for Inhibitors of HP1-beta Chromodomain Interactions with Methylated Histone Tails (AID 488953). Also: nearly all actives have a fitted effect of over 50% in size. Also: potency is read from the fitted curve at half-maximal effect. The essentials: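 HP1-beta (50 nM) preformed 30 min with biotinylated H3(1-18)K9me3 peptide (50 nM) in PBS pH 7.4, 0.01% Tween-20. Compounds added for 30 min at room temperature. Complex disruption read by AlphaScreen with streptavidin donor/nickel chelate acceptor beads (10 ug/mL each).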

Assay [12] concerns the target Methanococcus maripaludis chaperonin (MmCpn) (UniProt Q6LX38). The assay is described as follows: High-Throughput Screening for Modulators of Cytosolic Chaperonin Activity: MmCpn Primary Screen (AID 488978).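 Also: 50 nM MmCpn enzyme hydrolysing 30 µM ATP at 37 °C.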 The essentials: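 Measures ATPase turnover of the M. maripaludis chaperonin (50 nM final) against 30 uM ATP over 10 min at 37C, with compound added 5 min beforehand at room temperature. ADP is quantified by HTRF immunodetection.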

Assay [13] addresses Transient receptor potential cation channel subfamily V member 1 (Homo sapiens) (UniProt Q8NER1). Briefly: HTS Assay for Compounds that Act as Enhancers of the Vanilloid Receptor 1 (AID 488979). The essentials: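 TRPV1 cells loaded with Fluo-8 calcium dye; compound added and Ca2+ signal (ex 480/em 520 nm) followed 3 min, then capsaicin at EC20 added and read 2 more min to detect enhancement.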

Assay [14] concerns the target Thyrotropin receptor (Homo sapiens) (UniProt P16473). The assay is described as follows: qHTS Assay for Antagonists of the Thyroid Stimulating Hormone Receptor (AID 488980). Also: series mostly up to about 58 µM. The essentials: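 Cells expressing human TSHR (HEK293) are dispensed in HBSS/HEPES containing 70 uM RO 20-1724, compound is added, then TSH at EC80 (4 nM final). Antibody in lysis buffer follows, 30 minutes at room temperature before HTRF detection.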

The target in assay [15] is D(1A) dopamine receptor (Homo sapiens) (UniProt P21728). Briefly: HTS Assay for Allosteric Agonists of the Human D1 Dopamine Receptor: Primary Screen for Agonists (AID 488981). The gist of the method:
(§1)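 Tetracycline-induced HEK293 Trex D1 cells with forced coupling to calcium, loaded with no-wash calcium dye; kinetic fluorescence read 180 s after compound addition for agonism, then a further 180 s after an EC20 dopamine challenge for potentiation.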

The target is the same in assay [16]. Briefly: HTS Assay for Allosteric Agonists of the Human D1 Dopamine Receptor: Primary Screen for Potentiators (AID 488982). The gist of the method:
as §1

For assay [17] the target is unchanged. Briefly: HTS Assay for Allosteric Agonists of the Human D1 Dopamine Receptor: Primary Screen for Antagonists (AID 488983).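 Also: calcium flux response to an EC80 dopamine challenge measured with no-wash dye; nearly all actives have a fitted effect of over 65% in size.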 Also: potency is read from the fitted curve at half-maximal effect. The essentials: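 Tetracycline-induced HEK293 T-REx D1 line, force-coupled to calcium flux, read with no-wash calcium dye. Compound added after 10 s baseline, read 180 s for agonism, then EC80 dopamine added and read a further 180 s.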

The target of assay [18] is Tumor susceptibility gene 101 protein (Homo sapiens) (UniProt Q99816). Briefly: qHTS Validation Assay for Iinhibitors of HIV-1 Budding by Blocking the Interaction of PTAP/TSG101 (AID 485342; calls by dose curve). The essentials:
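Fluorescence anisotropy measured PTAP-Tsg101 interaction. Final concentrations were 10 uM protein domain and 50 nM labeled peptide, equilibrated 20 min at room temperature.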

Assay [19] addresses Thioredoxin reductase 1, cytoplasmic (Rattus norvegicus) (UniProt O89049). Briefly: qHTS Assay for Substrates of Mammalian Selenoprotein Thioredoxin Reductase 1 (TrxR1) (AID 488772).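 Also: NADPH fluorescence in the first read after selenite addition and not the 8 min delta; series mostly up to about 57 µM; a drop in NADPH fluorescence below the no-compound background marks a TrxR1 substrate.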 The essentials:
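Quantitative HTS in Tris-HCl buffer at pH 7.5 with EDTA and Tween-20, using rat TrxR1, 400 uM NADPH and 400 uM selenite (final). A fall in initial NADPH fluorescence relative to background marked substrate behaviour.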

Where “and” joins values, the source holds several entries; their conditions need not be identical. Equal values may be shown once. Inconclusive results are not listed. Calls of active or inactive are those of the source. Unless noted, calls follow the shape of the dose curve; as a rule, active = well fitted curve in the direction sought with a large enough effect; inconclusive = small, poorly fitted or top-dose-only effect, or another doubt; inactive = no such curve, though single readings can be large; an effect the other way counts as inactive or inconclusive.

Beta-2 adrenergic receptor (Homo sapiens), sequence (P07550 whole entry, looked up): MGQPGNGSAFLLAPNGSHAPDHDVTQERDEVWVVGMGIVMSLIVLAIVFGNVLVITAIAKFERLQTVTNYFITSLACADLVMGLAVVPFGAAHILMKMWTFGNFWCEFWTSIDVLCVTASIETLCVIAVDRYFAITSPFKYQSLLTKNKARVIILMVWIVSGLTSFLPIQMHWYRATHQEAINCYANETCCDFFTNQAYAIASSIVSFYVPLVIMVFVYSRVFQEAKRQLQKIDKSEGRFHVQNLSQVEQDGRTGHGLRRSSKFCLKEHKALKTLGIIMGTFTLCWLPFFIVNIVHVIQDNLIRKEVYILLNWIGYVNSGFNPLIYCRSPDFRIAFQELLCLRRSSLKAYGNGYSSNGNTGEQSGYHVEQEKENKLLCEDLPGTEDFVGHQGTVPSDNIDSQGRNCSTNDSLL
Tumor susceptibility gene 101 protein (Homo sapiens), sequence (Q99816 whole entry, looked up, the tested form may be a part): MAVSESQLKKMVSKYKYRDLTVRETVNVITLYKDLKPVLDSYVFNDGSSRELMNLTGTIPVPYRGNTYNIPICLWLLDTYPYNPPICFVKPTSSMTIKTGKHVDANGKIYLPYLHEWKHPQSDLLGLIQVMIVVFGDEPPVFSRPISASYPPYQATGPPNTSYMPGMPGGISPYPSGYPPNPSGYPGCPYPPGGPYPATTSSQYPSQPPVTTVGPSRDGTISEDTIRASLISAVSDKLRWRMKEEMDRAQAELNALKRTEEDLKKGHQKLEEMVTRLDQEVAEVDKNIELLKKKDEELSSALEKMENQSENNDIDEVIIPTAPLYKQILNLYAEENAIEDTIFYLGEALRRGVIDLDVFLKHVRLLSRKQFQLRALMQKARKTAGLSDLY
Flap endonuclease 1 (Homo sapiens), sequence (P39748 whole entry, looked up): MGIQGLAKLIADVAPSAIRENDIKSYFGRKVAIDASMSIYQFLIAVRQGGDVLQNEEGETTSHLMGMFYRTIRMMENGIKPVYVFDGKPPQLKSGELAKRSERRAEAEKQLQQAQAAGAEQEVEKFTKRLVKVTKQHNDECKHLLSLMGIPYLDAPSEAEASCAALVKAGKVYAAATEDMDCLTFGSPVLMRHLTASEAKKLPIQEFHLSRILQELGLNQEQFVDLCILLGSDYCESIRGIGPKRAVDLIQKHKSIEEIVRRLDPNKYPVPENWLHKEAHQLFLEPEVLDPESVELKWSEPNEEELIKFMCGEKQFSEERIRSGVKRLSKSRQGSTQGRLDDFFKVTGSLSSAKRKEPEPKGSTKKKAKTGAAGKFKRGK
Ubiquitin carboxyl-terminal hydrolase 2 (Homo sapiens), sequence (O75604 whole entry, looked up): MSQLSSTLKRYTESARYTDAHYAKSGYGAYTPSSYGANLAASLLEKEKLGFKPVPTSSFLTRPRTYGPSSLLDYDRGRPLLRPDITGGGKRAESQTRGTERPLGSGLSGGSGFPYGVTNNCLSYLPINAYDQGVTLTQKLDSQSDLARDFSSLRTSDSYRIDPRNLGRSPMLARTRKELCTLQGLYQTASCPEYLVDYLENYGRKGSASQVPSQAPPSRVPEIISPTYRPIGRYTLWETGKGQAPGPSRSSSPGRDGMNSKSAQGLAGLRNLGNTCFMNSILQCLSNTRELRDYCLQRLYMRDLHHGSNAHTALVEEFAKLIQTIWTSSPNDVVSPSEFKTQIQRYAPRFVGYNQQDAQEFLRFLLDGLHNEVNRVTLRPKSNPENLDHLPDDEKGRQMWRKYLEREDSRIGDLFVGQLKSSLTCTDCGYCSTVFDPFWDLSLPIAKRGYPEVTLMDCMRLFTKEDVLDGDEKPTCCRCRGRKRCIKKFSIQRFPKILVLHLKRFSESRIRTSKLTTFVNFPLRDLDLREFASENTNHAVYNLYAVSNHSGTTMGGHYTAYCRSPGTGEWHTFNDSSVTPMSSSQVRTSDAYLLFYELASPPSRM
DNA polymerase III PolC-type (Bacillus subtilis (strain 168)), sequence (P13267 whole entry, looked up): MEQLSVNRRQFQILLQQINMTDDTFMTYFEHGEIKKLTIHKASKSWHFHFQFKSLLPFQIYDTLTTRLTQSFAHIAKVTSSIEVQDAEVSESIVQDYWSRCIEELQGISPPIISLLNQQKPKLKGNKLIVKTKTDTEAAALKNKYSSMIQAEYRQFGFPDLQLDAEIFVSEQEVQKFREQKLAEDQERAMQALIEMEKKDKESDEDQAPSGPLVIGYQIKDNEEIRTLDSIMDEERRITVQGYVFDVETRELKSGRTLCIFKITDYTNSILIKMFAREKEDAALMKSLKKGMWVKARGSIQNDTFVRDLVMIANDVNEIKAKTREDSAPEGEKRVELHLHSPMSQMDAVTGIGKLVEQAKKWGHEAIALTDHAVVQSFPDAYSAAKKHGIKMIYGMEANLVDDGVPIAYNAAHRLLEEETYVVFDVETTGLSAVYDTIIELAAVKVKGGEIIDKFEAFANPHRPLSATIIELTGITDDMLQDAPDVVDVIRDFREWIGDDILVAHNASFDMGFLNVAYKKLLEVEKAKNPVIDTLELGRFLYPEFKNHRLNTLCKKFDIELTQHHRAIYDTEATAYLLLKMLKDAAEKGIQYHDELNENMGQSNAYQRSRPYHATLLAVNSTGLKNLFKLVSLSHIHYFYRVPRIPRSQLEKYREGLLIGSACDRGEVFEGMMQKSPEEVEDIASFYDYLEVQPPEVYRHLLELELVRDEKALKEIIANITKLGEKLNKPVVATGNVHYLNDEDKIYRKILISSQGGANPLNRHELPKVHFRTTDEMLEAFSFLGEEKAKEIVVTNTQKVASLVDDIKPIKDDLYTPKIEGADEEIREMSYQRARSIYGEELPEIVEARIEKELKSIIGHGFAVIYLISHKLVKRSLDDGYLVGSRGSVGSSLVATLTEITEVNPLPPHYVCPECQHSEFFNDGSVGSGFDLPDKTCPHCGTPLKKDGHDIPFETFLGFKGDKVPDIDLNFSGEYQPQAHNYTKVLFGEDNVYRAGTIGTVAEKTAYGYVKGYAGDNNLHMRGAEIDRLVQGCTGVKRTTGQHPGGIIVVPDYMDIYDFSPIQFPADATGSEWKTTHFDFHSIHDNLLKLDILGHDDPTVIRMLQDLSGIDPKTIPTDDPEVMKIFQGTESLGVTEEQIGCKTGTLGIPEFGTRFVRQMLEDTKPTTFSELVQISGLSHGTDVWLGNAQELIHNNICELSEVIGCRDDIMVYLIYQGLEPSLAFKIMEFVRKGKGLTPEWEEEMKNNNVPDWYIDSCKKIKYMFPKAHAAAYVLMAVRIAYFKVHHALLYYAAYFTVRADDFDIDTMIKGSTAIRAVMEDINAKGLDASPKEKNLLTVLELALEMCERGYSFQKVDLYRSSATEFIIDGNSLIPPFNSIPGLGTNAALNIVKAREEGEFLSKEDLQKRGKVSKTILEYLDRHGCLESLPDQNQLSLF
Thioredoxin reductase 1, cytoplasmic (Rattus norvegicus), sequence (O89049 whole entry, looked up): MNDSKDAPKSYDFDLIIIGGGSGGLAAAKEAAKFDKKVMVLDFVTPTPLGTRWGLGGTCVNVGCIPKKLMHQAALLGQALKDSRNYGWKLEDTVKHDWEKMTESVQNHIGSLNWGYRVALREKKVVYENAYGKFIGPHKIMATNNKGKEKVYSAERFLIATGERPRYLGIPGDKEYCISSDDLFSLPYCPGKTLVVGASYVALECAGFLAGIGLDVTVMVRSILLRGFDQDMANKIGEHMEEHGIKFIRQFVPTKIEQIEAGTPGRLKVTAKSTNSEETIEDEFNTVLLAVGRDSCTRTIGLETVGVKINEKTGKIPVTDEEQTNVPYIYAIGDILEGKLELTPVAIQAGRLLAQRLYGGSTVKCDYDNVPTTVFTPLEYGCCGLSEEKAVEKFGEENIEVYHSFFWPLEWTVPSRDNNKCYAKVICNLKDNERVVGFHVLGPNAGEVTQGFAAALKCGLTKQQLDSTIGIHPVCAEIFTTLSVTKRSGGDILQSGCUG
Chromobox protein homolog 1 (Homo sapiens), sequence (P83916 whole entry, looked up): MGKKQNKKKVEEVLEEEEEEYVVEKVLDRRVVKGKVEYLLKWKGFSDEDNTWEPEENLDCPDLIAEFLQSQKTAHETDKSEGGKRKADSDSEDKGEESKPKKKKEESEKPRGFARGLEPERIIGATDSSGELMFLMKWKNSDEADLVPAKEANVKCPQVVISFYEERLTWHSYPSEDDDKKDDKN
D(1A) dopamine receptor (Homo sapiens), sequence (P21728 whole entry, looked up): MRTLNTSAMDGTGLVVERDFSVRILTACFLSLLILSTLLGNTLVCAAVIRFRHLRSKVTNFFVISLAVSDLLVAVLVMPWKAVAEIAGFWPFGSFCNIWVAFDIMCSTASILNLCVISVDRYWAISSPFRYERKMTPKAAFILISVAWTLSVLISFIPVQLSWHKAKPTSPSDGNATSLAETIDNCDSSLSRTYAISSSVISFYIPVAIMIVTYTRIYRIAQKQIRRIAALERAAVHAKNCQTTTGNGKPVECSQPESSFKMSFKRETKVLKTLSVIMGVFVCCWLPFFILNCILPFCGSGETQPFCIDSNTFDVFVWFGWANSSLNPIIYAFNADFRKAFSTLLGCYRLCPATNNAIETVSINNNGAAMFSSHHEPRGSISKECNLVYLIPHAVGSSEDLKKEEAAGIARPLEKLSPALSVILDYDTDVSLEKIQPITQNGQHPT
ATP-dependent 6-phosphofructokinase (Trypanosoma brucei brucei), sequence (O15648 whole entry, looked up): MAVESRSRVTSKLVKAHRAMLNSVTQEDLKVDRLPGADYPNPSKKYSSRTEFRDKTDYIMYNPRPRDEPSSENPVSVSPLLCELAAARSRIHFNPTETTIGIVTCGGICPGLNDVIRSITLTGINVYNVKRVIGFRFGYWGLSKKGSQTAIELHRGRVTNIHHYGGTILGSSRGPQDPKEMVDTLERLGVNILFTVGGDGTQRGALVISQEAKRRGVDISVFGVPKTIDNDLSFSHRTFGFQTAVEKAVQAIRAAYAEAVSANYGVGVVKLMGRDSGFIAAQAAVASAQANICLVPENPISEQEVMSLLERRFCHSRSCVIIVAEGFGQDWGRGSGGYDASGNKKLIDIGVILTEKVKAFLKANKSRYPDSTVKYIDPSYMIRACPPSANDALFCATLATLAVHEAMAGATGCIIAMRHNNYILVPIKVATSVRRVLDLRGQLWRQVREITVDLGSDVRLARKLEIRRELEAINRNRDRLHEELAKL

For `NCCc1cnc[nH]1`, the Potency result in assay [1], in assay [2], in [3], in assay [5], in assay [6] and in assay [7] was “inactive” throughout. For the same compound, the Potency entry in [8], in assay [9], in assay [10], in [11], in assay [15] and in assay [16] was “inactive” in each case. In addition, the Potency entry in assay [17] is “inactive”. The result in assay [4], in [12], in [13] and in [14] was inactive.

As for `CN1CCN(CCCN2c3ccccc3Sc3ccc(Cl)cc32)CC1`, the Potency entry in assay [1], in [2], in assay [8], in assay [9], in [15] and in [16] was “inactive” each time. Besides, the result in [18], in [4], in assay [19], in assay [12] and in [14] was inactive. Further, the Potency in [10] was 25.1 µM (active) and 15 µM (active); in [11] it was 31.6 µM (active).

Turning to `Nc1c2c(nc3ccccc13)CCCC2`, the Potency entry in assay [1], in assay [2], in [3], in [5], in [8] and in assay [9] was “inactive” throughout. In addition, the Potency result in assay [10], in assay [11], in assay [15], in assay [16] and in assay [17] was “inactive” each time. Moreover, the outcome in assay [18], in assay [12], in assay [13] and in [14] was inactive.

Consider `C[C@H]1c2cccc(O)c2C(O)=C2C(=O)[C@]3(O)C(O)=C(C(N)=O)C(=O)[C@@H](N(C)C)[C@@H]3[C@@H](O)[C@@H]21`, for which the Potency entry in assay [1], in assay [2], in assay [3], in [5], in assay [8] and in [10] was “inactive” in each case. Also, the Potency entry in assay [15] and in [17] was “inactive” throughout. Besides, the outcome in assay [4], in assay [19] and in [12] was inactive. Further, the Potency in [9] is 23.8 µM (active).

Regarding `O=C1Cc2cc(CCN3CCN(c4nsc5ccccc45)CC3)c(Cl)cc2N1`, the Potency entry in assay [1], in assay [2], in assay [5], in assay [8], in assay [9] and in [10] was “inactive” in each case. Moreover, the Potency result in assay [15] and in assay [16] was “inactive” each time. Further, the compound was classed as inactive in [18], in [4], in [19] and in assay [12].

Take `CN1CCC(=C2c3ccccc3CC(=O)c3sccc32)CC1`: the Potency result in assay [1], in [2], in [3], in assay [6], in assay [7] and in [8] was “inactive” each time. Besides, the Potency entry in [9], in assay [10], in [15] and in [16] was “inactive” throughout. Besides, the call in [4], in assay [19], in assay [12], in [13] and in [14] was inactive. The Potency in assay [17] is 2 µM (active).

For `CCCNCC(O)COc1ccccc1C(=O)CCc1ccccc1` (configuration not stated), the Potency result in assay [1], in [2], in assay [5], in assay [8], in assay [9] and in [11] was “inactive” throughout. The Potency entry in assay [15] and in [16] was “inactive” in each case. Further, the result in assay [4], in assay [19], in assay [12] and in assay [14] was inactive. Also, the Potency was 2.62 µM (active) in assay [6] and 10 µM (active) in assay [17].

Take `Clc1ccc2nsnc2c1NC1=NCCN1`: the Potency entry in assay [1], in [2], in [3], in assay [8], in assay [9] and in [10] was “inactive” each time. Besides, the Potency entry in assay [11], in assay [15], in [16] and in [17] was “inactive” in each case. For the same compound, the outcome in [4], in [19] and in assay [12] was inactive.

As to `Cn1c(=O)c2[nH]cnc2n(C)c1=O`, the Potency entry in assay [1], in assay [2], in assay [6], in assay [8], in assay [9] and in assay [10] was “inactive” throughout. In addition, the Potency entry in [11], in [15], in assay [16] and in [17] was “inactive” each time. For the same compound, the result in assay [4], in assay [19], in assay [12], in assay [13] and in assay [14] was inactive.

The record behind these values is PubChem BioAssay (NCATS).
